Results taken from PubChem BioAssay.
Inconclusive results are not listed. The source made the active and inactive calls.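 Rule for the calls, unless noted: active = viability at or below 10% of carrier control in both of two separate runs; inconclusive = viability at or below 10% in only one of the two runs; inactive = the rest.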

Experiments:
[1] = reducers of endogenous Her2 protein level, primary screen, SKBR3 breast tumor cells, AlphaScreen, ATP viability (AID 461;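 active = Her2 level under about 52% in both replicate screens, with viability over 70% of control, limit read from the data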;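 for Her2 level: lower value means less Her2 protein in the cells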;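 for viability: percent of carrier control wells set as 100% viability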); conditions: 18-24 h, measured here: SKBR3 viability, ATP luminescence, at 10 µM
[2] = target: Receptor tyrosine-protein kinase erbB-2 (Homo sapiens) (UniProt P04626); test: as above; conditions: 18-24 h, at 10 µM, stronger effect = lower value
Sequence of Receptor tyrosine-protein kinase erbB-2 (Homo sapiens) (P04626 whole entry, looked up): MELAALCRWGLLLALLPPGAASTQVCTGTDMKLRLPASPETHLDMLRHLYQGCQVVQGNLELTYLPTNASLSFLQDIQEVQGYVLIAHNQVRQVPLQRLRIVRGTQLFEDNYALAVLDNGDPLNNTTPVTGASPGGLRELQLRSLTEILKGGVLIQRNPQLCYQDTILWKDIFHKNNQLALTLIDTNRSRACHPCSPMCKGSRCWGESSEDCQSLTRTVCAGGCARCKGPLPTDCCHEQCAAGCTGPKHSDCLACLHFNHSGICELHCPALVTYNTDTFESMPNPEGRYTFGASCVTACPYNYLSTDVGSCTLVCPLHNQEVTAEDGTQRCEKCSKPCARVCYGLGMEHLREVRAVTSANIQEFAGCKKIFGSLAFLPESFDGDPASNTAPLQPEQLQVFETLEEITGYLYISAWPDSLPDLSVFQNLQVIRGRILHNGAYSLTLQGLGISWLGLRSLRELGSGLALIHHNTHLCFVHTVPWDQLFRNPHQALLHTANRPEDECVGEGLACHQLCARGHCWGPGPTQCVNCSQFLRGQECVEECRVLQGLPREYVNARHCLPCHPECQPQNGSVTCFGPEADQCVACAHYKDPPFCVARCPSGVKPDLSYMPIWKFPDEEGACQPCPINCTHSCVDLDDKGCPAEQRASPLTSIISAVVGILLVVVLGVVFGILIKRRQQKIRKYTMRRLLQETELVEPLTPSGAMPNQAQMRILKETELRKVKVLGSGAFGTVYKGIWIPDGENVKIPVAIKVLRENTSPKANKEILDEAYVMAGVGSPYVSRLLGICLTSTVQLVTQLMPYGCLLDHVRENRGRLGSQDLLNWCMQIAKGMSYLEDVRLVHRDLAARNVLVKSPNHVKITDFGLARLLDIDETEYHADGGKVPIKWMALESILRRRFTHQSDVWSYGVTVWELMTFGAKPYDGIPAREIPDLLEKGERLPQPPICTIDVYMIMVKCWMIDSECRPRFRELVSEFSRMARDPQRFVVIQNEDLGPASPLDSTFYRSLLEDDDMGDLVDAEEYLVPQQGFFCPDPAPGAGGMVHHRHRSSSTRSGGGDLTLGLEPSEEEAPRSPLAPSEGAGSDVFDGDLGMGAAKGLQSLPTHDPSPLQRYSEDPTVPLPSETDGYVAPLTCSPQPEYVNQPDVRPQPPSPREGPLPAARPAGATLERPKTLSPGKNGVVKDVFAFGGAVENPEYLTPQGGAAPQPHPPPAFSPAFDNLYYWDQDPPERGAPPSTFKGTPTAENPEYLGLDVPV

[3] = SK-BR-3 cell growth inhibitors, pilot screen, 24 h, human (AID 572); conditions: SK-BR-3 viability, CellTiter-Glo luminescence, at 10 µM, stronger effect = lower value;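 note: compound exposure lasted between 18 and 24 h rather than exactly 24 h; 100% = carrier-treated control wells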
[4] = HUVEC growth inhibition – cell-based, human, primary screen (AID 575;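 active = viability at or below 30% in both replicate assays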;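 note: 100% = median of untreated cell wells with 0.1% DMSO on each plate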); conditions: HUVEC proliferation, CellTiter-Glo luminescence, 72 h; at 10 µM; stronger effect = lower value
[5] = growth inhibitors of H69AR lung tumor, primary screen, human, duplicate replicates (AID 580;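 active = viability at or under a set limit in both replicates, limit being median viability minus 3 SD, cut at about 48% in these data, passing the limit was not always enough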;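 note: 100% = mean luminescence of untreated wells and 0% = no signal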); conditions: H69AR lung tumor cells viability, ATP luminescence, 72 h; at 10 µM; stronger effect = lower value
[6] = reversal of MRP1-mediated doxorubicin resistance, pilot screen, H69AR cells, doxorubicin co-treatment (AID 601;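 active = viability loss from added drug above about 55%, and viability with drug at most 40%, in both replicates, limit read from the data, passing the limit was not always enough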); conditions: CellTiter-Glo, 72 h, at 10 µM; for differential viability (reversal): stronger effect = higher value
[7] = 384-well plate pilot, post-Golgi transport modulator project, inhibition of yeast transport mutant growth (AID 636; in the data active = inhibition above about 31%); conditions: absorbance 615 nm, about 18 h, stronger effect = higher value
[8] = growth suppression of yeast trafficking mutant, preliminary HTS, modulators of trafficking downstream of Golgi apparatus project, 1536-format plate, OD 615 nm (AID 637; in the data active = inhibition above about 30%); conditions: yeast transport mutant growth, absorbance 615 nm, 18 h; stronger effect = higher value
[9] = OD615 S. cerevisiae growth inhibition, permissive medium, pilot counter-assay, permissive growth control for S. cerevisiae lifespan shortening project (AID 705;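 active = growth inhibition above 25% in both replicates, a cutoff set 3 SD above the mean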); conditions: OD615, 24 h, at 10 µM, stronger effect = higher value
[10] = Restrictive medium S. cerevisiae growth inhibition, OD615, pilot screen of yeast lifespan reduction project, restrictive growth control (AID 706;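 active = growth inhibition above a set limit, 3 SD over mean compound inhibition, in both replicates, cut at about 43% in these data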;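 note: modified DeaD lifespan yeast strain shifted to restrictive glucose medium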); conditions: OD615, 48 h, at 10 µM, stronger effect = higher value
[11] = viability gain of MRP-1-high H69AR cells under doxorubicin, pilot screen, MRP-1 activator project, CellTiter-Glo, duplicate (AID 807;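 active = viability increase at or above a cutoff of the median across tested compounds plus 3 SD, cut at about 8.5% in these data, passing the limit was not always enough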;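 note: compound pretreatment 18-22 h then 72 h combined with doxorubicin; 0% = doxorubicin alone and 100% = vehicle without doxorubicin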); conditions: H69AR viability with doxorubicin, CellTiter-Glo luminescence; at 10 µM; stronger effect = higher value
[12] = growth suppression of beta-catenin knockout HCT116, pilot screen, human colon tumor cells (AID 823;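 active = cell viability at or below a set limit in both duplicate runs, the limit being the all-compound median minus 4 SD, cut at about 23% in these data, passing the limit was not always enough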;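 note: 0% = wells killed by 20 µM Hyamine and 100% = untreated DMSO cell wells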); conditions: CellTiter-Glo, 60 h, at 10 µM, stronger effect = lower value
[13] = growth suppression of PTEN-deleted HCT116, pilot screen, cell-based, HCT116 clonal line, CellTiter-Glo (AID 824;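 active = viability at or below 27.92% in each of two runs, the all-compound median minus 4 SD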;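 note: 0% = 20 µM Hyamine control and 100% = vehicle cell control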); conditions: 60 h, at 10 µM, stronger effect = lower value
[14] = inhibitors of the yeast RAM network, pilot screen, dse1pr::URA3 reporter, 5-FOA selection (AID 869;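 active = inhibition over a set limit, the all-compound mean plus 3 SD, in both replicate runs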;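 note: 0% = DMSO wells with no growth and 100% = 10 µM 1-NA-PP1 with full growth; RAM network block rescues cells from 5-FOA so hits raise OD615 growth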); conditions: S. cerevisiae dse1pr::URA3 5-FOA growth, OD615, 2 d; at 10 µM; stronger effect = higher value; strain carries analog-sensitive mutant Cbk1 kinase
[15] = RAM signaling pathway blockade in yeast – S. cerevisiae, Pdr1DBD-CYC8 efflux-inhibited sensitized strain, primary screen (AID 1298;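 active = RAM network inhibition above 8.4% in each of two replicates, 3 SD over the compound average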;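 note: 0% = DMSO untreated cells without growth and 100% = 10 µM 1-NA-PP1 full growth; higher means more yeast growth rescued from 5-FOA killing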); conditions: S. cerevisiae cbk1-as DSE1-URA3 strain, 5-FOA growth OD615, 2 d; at 50 µM; stronger effect = higher value
[16] = H69AR cells + 2 uM doxorubicin, measured here: viability with 2 uM doxorubicin, stronger effect = lower value
[17] = H69AR cells, compound alone cytotoxicity

With `CC(OC(=O)C1CC=CCC1C(N)=O)C(Cl)=C(Cl)Cl` (stereo not drawn) the viability [1] was 88%, the Her2 level [2] was 105% (inactive) and the viability [3] was 88% (inactive). For the same compound, the viability [4] was 80.8% (inactive), the viability [5] was 93.7% (inactive) and the differential viability (reversal) ([6]; H69AR cells + 2 uM doxorubicin) was 7.14% (inactive). The viability [6, 16] was 86.5%, the viability [6, 17] was 93.7% and the inhibition [7] was 6.1% (inactive). For the same compound, the inhibition [8] was 1.31% (inactive), the growth inhibition [9] was -2.97% (inactive) and the growth inhibition [10] was -1.67% (inactive). For the same compound, the viability increase [11] was 0.52% (inactive), the viability [12] was 103% (inactive) and the viability [13] was 105% (inactive). For the same compound, the inhibition [14] was 0.055% (inactive) and the RAM network inhibition [15] was 2.45% (inactive).

In the case of `Cc1nnc(SCC(=O)Nc2c(Cl)cccc2Cl)[nH]c1=O`, the viability [1] is reported as 104%, the Her2 level [2] is reported as 101% (inactive) and the viability [3] is reported as 104% (inactive). The viability [4] was 99.1% (inactive), the viability [5] was 93.9% (inactive) and the differential viability (reversal) ([6]; H69AR cells + 2 uM doxorubicin) was 0.52% (inactive). For the same compound, the viability [6, 16] was 93.3%, the viability [6, 17] was 93.9% and the inhibition [7] was -3.73% (inactive). The inhibition [8] was -2.17% (inactive), the growth inhibition [9] was -7.89% (inactive) and the growth inhibition [10] was 7.47% (inactive). For the same compound, the viability increase [11] was 0.15% (inactive), the viability [12] was 98.7% (inactive) and the viability [13] was 104% (inactive). For the same compound, the inhibition [14] was 1.54% (inactive) and the RAM network inhibition [15] was 4.64% (inactive).

For `CCN1CCN(C(c2cccs2)C(C)NC(=O)c2ccccc2)CC1` (stereo not drawn), the viability [1] was 92%, the Her2 level [2] was 88% (inactive) and the viability [3] was 92% (inactive). For the same compound, the viability [4] was 104% (inactive), the viability [5] was 87.3% (inactive) and the differential viability (reversal) ([6]; H69AR cells + 2 uM doxorubicin) was 6.01% (inactive). For the same compound, the viability [6, 16] was 81.3%, the viability [6, 17] was 87.3% and the inhibition [7] was -0.26% (inactive). For the same compound, the inhibition [8] was 4% (inactive), the growth inhibition [9] was -5.51% (inactive) and the growth inhibition [10] was 1.4% (inactive). The viability increase [11] was -0.71% (inactive), the viability [12] was 101% (inactive) and the viability [13] was 105% (inactive). For the same compound, the inhibition [14] was -0.445% (inactive) and the RAM network inhibition [15] was 5.79% (inactive).

For `CC(NC(=O)c1noc2c1CCCCC2)c1ccccc1` (stereo not drawn), the viability [1] was 85.5%, the Her2 level [2] was 93.5% (inactive) and the viability [3] was 85.5% (inactive). The viability [4] was 89.1% (inactive), the viability [5] was 110% (inactive) and the differential viability (reversal) ([6]; H69AR cells + 2 uM doxorubicin) was 18.1% (inactive). For the same compound, the viability [6, 16] was 91.7%, the viability [6, 17] was 110% and the inhibition [7] was -3.59% (inactive). For the same compound, the inhibition [8] was -2% (inactive), the growth inhibition [9] was -16.4% (inactive) and the growth inhibition [10] was -14.1% (inactive). For the same compound, the viability increase [11] was 1.66% (inactive), the viability [12] was 100% (inactive) and the viability [13] was 102% (inactive). The inhibition [14] was -0.27% (inactive) and the RAM network inhibition [15] was 1.85% (inactive).

For `O=C(NCc1cccs1)C(Cc1ccccc1)n1cccc1` (stereo not drawn), the viability [1] was 114%, the Her2 level [2] was 110% (inactive) and the viability [3] was 114% (inactive). For the same compound, the viability [4] was 106% (inactive), the viability [5] was 94.6% (inactive) and the differential viability (reversal) ([6]; H69AR cells + 2 uM doxorubicin) was 8.57% (inactive). The viability [6, 16] was 86%, the viability [6, 17] was 94.6% and the inhibition [7] was -1.67% (inactive). For the same compound, the inhibition [8] was -5.67% (inactive), the growth inhibition [9] was 3.97% (inactive) and the growth inhibition [10] was -4.98% (inactive). The viability increase [11] was 0.04% (inactive), the viability [12] was 92.6% (inactive) and the viability [13] was 89.9% (inactive). The inhibition [14] was 3.21% (inactive) and the RAM network inhibition [15] was 3.72% (inactive).

With `CCOC(=O)c1sc(NC(=O)c2noc3c2CCCC3)c(C(=O)OCC)c1C` the viability [1] was 69.5%, the Her2 level [2] was 83% (inactive) and the viability [3] was 69.5% (inactive). The viability [4] was 85% (inactive), the viability [5] was 67.8% (inactive) and the differential viability (reversal) ([6]; H69AR cells + 2 uM doxorubicin) was -13.2% (inactive). For the same compound, the viability [6, 16] was 81%, the viability [6, 17] was 67.8% and the inhibition [7] was 1.41% (inactive). For the same compound, the inhibition [8] was -4.17% (inactive), the growth inhibition [9] was -0.315% (inactive) and the growth inhibition [10] was -5.25% (inactive). The viability increase [11] was -3.88% (inactive), the viability [12] was 55.2% (inactive) and the viability [13] was 55.8% (inactive). The inhibition [14] was 0.47% (inactive) and the RAM network inhibition [15] was 2.96% (inactive).

For `CCC(C)OC(=O)C1=C(C)NC2=C(C(=O)C(C(=O)OC)C(C)C2)C1c1ccc(N(C)C)cc1` (stereo not drawn), the viability [1] was 94.5%, the Her2 level [2] was 108% (inactive) and the viability [3] was 94.5% (inactive). The viability [4] was 110% (inactive), the viability [5] was 95.8% (inactive) and the differential viability (reversal) ([6]; H69AR cells + 2 uM doxorubicin) was 4.35% (inactive). The viability [6, 16] was 91.5%, the viability [6, 17] was 95.8% and the inhibition [7] was -2.11% (inactive). For the same compound, the inhibition [8] was -5.09% (inactive), the growth inhibition [9] was -3.15% (inactive) and the growth inhibition [10] was -7.23% (inactive). The viability increase [11] was -0.39% (inactive), the viability [12] was 86% (inactive) and the viability [13] was 75.7% (inactive). The inhibition [14] was 1.46% (inactive) and the RAM network inhibition [15] was 8.17% (inactive).

With `CCN1C(=O)c2ccccc2S(=O)c2ccc(C(=O)NC3CC3)cc21` (stereo not drawn) the viability [1] was 100%, the Her2 level [2] was 93.5% (inactive) and the viability [3] was 100% (inactive). For the same compound, the viability [4] was 105% (inactive), the viability [5] was 105% (inactive) and the differential viability (reversal) ([6]; H69AR cells + 2 uM doxorubicin) was 16% (inactive). For the same compound, the viability [6, 16] was 88.7%, the viability [6, 17] was 105% and the inhibition [7] was -2.8% (inactive). The inhibition [8] was 3.77% (inactive), the growth inhibition [9] was 4.88% (inactive) and the growth inhibition [10] was 1.4% (inactive). For the same compound, the viability increase [11] was -2.52% (inactive), the viability [12] was 97.6% (inactive) and the viability [13] was 95.3% (inactive). For the same compound, the inhibition [14] was 0.16% (inactive) and the RAM network inhibition [15] was 1.98% (inactive).

With `CCCCc1cc(=O)oc2cc(OCC(=O)N(CC)CC)c(Cl)cc12` the viability [1] was 98%, the Her2 level [2] was 112% (inactive) and the viability [3] was 98% (inactive). For the same compound, the viability [4] was 77.9% (inactive), the viability [5] was 79% (inactive) and the differential viability (reversal) ([6]; H69AR cells + 2 uM doxorubicin) was -17.3% (inactive). The viability [6, 16] was 96.3%, the viability [6, 17] was 79% and the inhibition [7] was -4% (inactive). The inhibition [8] was -1.17% (inactive), the growth inhibition [9] was -1.69% (inactive) and the growth inhibition [10] was 2.79% (inactive). The viability increase [11] was -1.39% (inactive), the viability [12] was 93.5% (inactive) and the viability [13] was 89.6% (inactive). For the same compound, the inhibition [14] was -0.34% (inactive) and the RAM network inhibition [15] was 5.28% (inactive).
